{"source": "PubChem BioAssay (NCATS)", "note": "Records with an inconclusive call do not appear. Where a call stands in place of a potency, no number is given. Active and inactive are the calls of the source. Calls follow the shape of the dose curve; as a rule, active = well fitted inhibition curve with a large enough effect; inconclusive = small, poorly fitted or top-dose-only effect; inactive = flat fitted curve, though single readings scatter. Potency is read from the fitted curve at half-maximal effect."}
{"test_system": "AA1029", "experiment": "qHTS profiling for inhibitors of Plasmodium falciparum proliferation (AID 504749); also: nearly all actives have a fitted effect of over 60% in size", "details": "P. falciparum in erythrocytes, SYBR Green DNA, 72 h; series mostly up to 28.7 µM", "how_it_was_run": "(§1)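 P. falciparum-infected erythrocytes (0.3% parasitemia, 2.5% hematocrit) incubated with compound 72 h at 37 C, 5% CO2. Parasite DNA detected by SYBR Green after lysis, overnight at room temperature; normalised to 0.29 uM artemisinin and DMSO.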"}
{"smiles": "O=C1C(CCC(O)c2ccc(F)cc2)C(c2ccc(O)cc2)N1c1ccc(F)cc1", "note": "(stereo unspecified)", "Potency": "inactive"}
{"smiles": "CN1CC(=O)N2C(Cc3c([nH]c4ccccc34)[C@H]2c2ccc3c(c2)OCO3)C1=O", "note": "(stereo partly specified)", "Potency": "inactive"}
{"smiles": "CC(C)CN(C[C@@H](O)[C@H](Cc1ccccc1)NC(=O)O[C@H]1CO[C@H]2OCC[C@H]21)S(=O)(=O)c1ccc(N)cc1", "Potency": "inactive"}
{"smiles": "COc1c(C)c2c(c(O)c1CC=C(C)CCC(=O)OCCN1CCOCC1)C(=O)OC2", "Potency": "10 µM (active)"}
{"test_system": "AS120", "experiment": "qHTS profiling for inhibitors of Plasmodium falciparum proliferation (AID 504749); also: nearly all actives have a fitted effect of over 60% in size", "details": "P. falciparum in erythrocytes, SYBR Green DNA, 72 h; series mostly up to 28.7 µM", "how_it_was_run": "as §1"}
{"smiles": "O=C1C(CCC(O)c2ccc(F)cc2)C(c2ccc(O)cc2)N1c1ccc(F)cc1", "note": "(stereo unspecified)", "Potency": "inactive"}
{"smiles": "CN1CC(=O)N2C(Cc3c([nH]c4ccccc34)[C@H]2c2ccc3c(c2)OCO3)C1=O", "note": "(stereo partly specified)", "Potency": "inactive"}
{"smiles": "CC(C)CN(C[C@@H](O)[C@H](Cc1ccccc1)NC(=O)O[C@H]1CO[C@H]2OCC[C@H]21)S(=O)(=O)c1ccc(N)cc1", "Potency": "inactive"}
{"smiles": "COc1c(C)c2c(c(O)c1CC=C(C)CCC(=O)OCCN1CCOCC1)C(=O)OC2", "Potency": "7.94 µM (active)"}
{"test_system": "ATS189", "experiment": "qHTS profiling for inhibitors of Plasmodium falciparum proliferation (AID 504749); also: nearly all actives have a fitted effect of over 60% in size", "details": "P. falciparum in erythrocytes, SYBR Green DNA, 72 h; series mostly up to 28.7 µM", "how_it_was_run": "as §1"}
{"smiles": "O=C1C(CCC(O)c2ccc(F)cc2)C(c2ccc(O)cc2)N1c1ccc(F)cc1", "note": "(stereo unspecified)", "Potency": "inactive"}
{"smiles": "CN1CC(=O)N2C(Cc3c([nH]c4ccccc34)[C@H]2c2ccc3c(c2)OCO3)C1=O", "note": "(stereo partly specified)", "Potency": "inactive"}
{"smiles": "CC(C)CN(C[C@@H](O)[C@H](Cc1ccccc1)NC(=O)O[C@H]1CO[C@H]2OCC[C@H]21)S(=O)(=O)c1ccc(N)cc1", "Potency": "inactive"}
{"smiles": "COc1c(C)c2c(c(O)c1CC=C(C)CCC(=O)OCCN1CCOCC1)C(=O)OC2", "Potency": "7.94 µM (active)"}
{"test_system": "ATS95", "experiment": "qHTS profiling for inhibitors of Plasmodium falciparum proliferation (AID 504749); also: nearly all actives have a fitted effect of over 60% in size", "details": "P. falciparum in erythrocytes, SYBR Green DNA, 72 h; series mostly up to 28.7 µM", "how_it_was_run": "as §1"}
{"smiles": "O=C1C(CCC(O)c2ccc(F)cc2)C(c2ccc(O)cc2)N1c1ccc(F)cc1", "note": "(stereo unspecified)", "Potency": "inactive"}
{"smiles": "CN1CC(=O)N2C(Cc3c([nH]c4ccccc34)[C@H]2c2ccc3c(c2)OCO3)C1=O", "note": "(stereo partly specified)", "Potency": "inactive"}
{"smiles": "CC(C)CN(C[C@@H](O)[C@H](Cc1ccccc1)NC(=O)O[C@H]1CO[C@H]2OCC[C@H]21)S(=O)(=O)c1ccc(N)cc1", "Potency": "inactive"}
{"smiles": "COc1c(C)c2c(c(O)c1CC=C(C)CCC(=O)OCCN1CCOCC1)C(=O)OC2", "Potency": "7.94 µM (active)"}
{"test_system": "C2A", "experiment": "qHTS profiling for inhibitors of Plasmodium falciparum proliferation (AID 504749); also: nearly all actives have a fitted effect of over 60% in size", "details": "P. falciparum in erythrocytes, SYBR Green DNA, 72 h; series mostly up to 28.7 µM", "how_it_was_run": "as §1"}
{"smiles": "O=C1C(CCC(O)c2ccc(F)cc2)C(c2ccc(O)cc2)N1c1ccc(F)cc1", "note": "(stereo unspecified)", "Potency": "inactive"}
{"smiles": "CN1CC(=O)N2C(Cc3c([nH]c4ccccc34)[C@H]2c2ccc3c(c2)OCO3)C1=O", "note": "(stereo partly specified)", "Potency": "inactive"}
{"smiles": "CC(C)CN(C[C@@H](O)[C@H](Cc1ccccc1)NC(=O)O[C@H]1CO[C@H]2OCC[C@H]21)S(=O)(=O)c1ccc(N)cc1", "Potency": "inactive"}
{"smiles": "COc1c(C)c2c(c(O)c1CC=C(C)CCC(=O)OCCN1CCOCC1)C(=O)OC2", "Potency": "11.2 µM (active)"}
{"test_system": "CP185", "experiment": "qHTS profiling for inhibitors of Plasmodium falciparum proliferation (AID 504749); also: nearly all actives have a fitted effect of over 60% in size", "details": "P. falciparum in erythrocytes, SYBR Green DNA, 72 h; series mostly up to 28.7 µM", "how_it_was_run": "as §1"}
{"smiles": "O=C1C(CCC(O)c2ccc(F)cc2)C(c2ccc(O)cc2)N1c1ccc(F)cc1", "note": "(stereo unspecified)", "outcome": "inactive"}
{"smiles": "CN1CC(=O)N2C(Cc3c([nH]c4ccccc34)[C@H]2c2ccc3c(c2)OCO3)C1=O", "note": "(stereo partly specified)", "outcome": "inactive"}
{"smiles": "CC(C)CN(C[C@@H](O)[C@H](Cc1ccccc1)NC(=O)O[C@H]1CO[C@H]2OCC[C@H]21)S(=O)(=O)c1ccc(N)cc1", "outcome": "inactive"}
{"test_system": "CP191", "experiment": "qHTS profiling for inhibitors of Plasmodium falciparum proliferation (AID 504749)", "details": "P. falciparum in erythrocytes, SYBR Green DNA, 72 h; series mostly up to 28.7 µM", "how_it_was_run": "as §1"}
{"smiles": "O=C1C(CCC(O)c2ccc(F)cc2)C(c2ccc(O)cc2)N1c1ccc(F)cc1", "note": "(stereo unspecified)", "outcome": "inactive"}
{"smiles": "CN1CC(=O)N2C(Cc3c([nH]c4ccccc34)[C@H]2c2ccc3c(c2)OCO3)C1=O", "note": "(stereo partly specified)", "outcome": "inactive"}
{"smiles": "CC(C)CN(C[C@@H](O)[C@H](Cc1ccccc1)NC(=O)O[C@H]1CO[C@H]2OCC[C@H]21)S(=O)(=O)c1ccc(N)cc1", "outcome": "inactive"}
